Among all 5,500 compounds or so, about 2,000 (36%) were called active. Not shown: some 18% with an inconclusive outcome. Rule as the data show it: active = normalized growth mostly below about 0.91 (no sharp cut-off); inconclusive = no clear call, values can overlap the other calls; inactive = mostly above about 0.92. This is one part of the list.
Assay: chemical genetic growth profiling, strain panel (AID 1159580);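 also: tested at 20 µM; growth read once vehicle control cultures reached saturation at 30 °C; 1 = growth at the plate median or of vehicle wells; lower values mean less growth of the strain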
Conditions: S. cerevisiae deletion strains, growth OD

Measured: normalized growth

CC1(C)CC[C@@]2(C(=O)O)C(C1)C1=CCC3[C@@]4(C)CC[C@H](O)C(C)(C)C4CC[C@@]3(C)[C@]1(C)C[C@@H]2O (stereo not given in full)
inactive: locus YAL013W, strain DEP1, hits give low values 1.02 | locus YAL021C, strain ccr4, hits give low values 1.01 | locus YAL026C, strain drs2, hits give low values 1.01 | locus YAL030W, strain snc1, hits give low values 1.01 | locus YBL061C, strain skt5, hits give low values 1.03 | locus YBR009C, strain hhf1, hits give low values 1.01 | locus YBR021W, strain FUR4, hits give low values 0.996 | locus YBR023C, strain chs3, hits give low values 1.02 | locus YBR171W, strain sec66, hits give low values 1.02 | locus YBR229C, strain ROT2, hits give low values 1.03 | locus YBR231C, strain swc5, hits give low values 1.03 | locus YBR279W, strain paf1, hits give low values 1.02 | locus YCL011C, strain gbp2, hits give low values 1.02 | locus YCL016C, strain dcc1, hits give low values 1.02 | locus YCL029C, strain bik1, hits give low values 0.992 | locus YCL061C, strain MRC1, hits give low values 1.01 | locus YCL069W, strain vba3, hits give low values 1.01 | locus YCR088W, strain abp1, hits give low values 1.01 | locus YDL005C, strain med2, hits give low values 1.01 | locus YDL035C, strain GPR1, hits give low values 1 | locus YDL040C, strain nat1, hits give low values 1.02 | locus YDL074C, strain BRE1, hits give low values 1 | locus YDL185W, strain tfp1, hits give low values 1.02 | locus YDL192W, strain arf1, hits give low values 1.05 | locus YDR001C, strain nth1, hits give low values 1.01 | locus YDR069C, strain doa4, hits give low values 1.05 | locus YDR101C, strain arx1, hits give low values 1.02 | locus YDR150W, strain NUM1, hits give low values 1.03 | locus YDR159W, strain sac3, hits give low values 0.953 | locus YDR162C, strain NBP2, hits give low values 1.01 | locus YDR195W, strain ref2 0.952 | locus YDR297W, strain sur2, hits give low values 1.01 | locus YDR318W, strain mcm21, hits give low values 1.03 | locus YDR334W, strain swr1, hits give low values 1.01 | locus YDR335W, strain msn5, hits give low values 1.02 | locus YDR388W, hits give low values 1.03 | locus YDR392W, strain spt3, hits give low values 1.01 | locus YDR502C, strain sam2, hits give low values 1.05 | locus YEL003W, strain gim4, hits give low values 1.03 | locus YEL037C, strain rad23, hits give low values 1.02 | locus YEL061C, strain CIN8 (second series), hits give low values 1.02 | locus YEL061C, strain CIN8, hits give low values 1.02 | locus YER015W, strain faa2, hits give low values 1.03 | locus YER016W, strain bim1, hits give low values 1 | locus YER110C, hits give low values 1.03 | locus YER111C, strain swi4, hits give low values 1.01 | locus YER155C, strain BEM2 (second series), hits give low values 1 | locus YER155C, strain BEM2, hits give low values 1.03 | locus YER167W, strain BCK2, hits give low values 1.04 | locus YFR010W, strain ubp6, hits give low values 1.04 | locus YGL078C, strain dbp3, hits give low values 1.03 | locus YGL167C, strain pmr1, hits give low values 1.01 | locus YGL173C, strain kem1, hits give low values 1.01 | locus YGL227W, strain vid30, hits give low values 1.01 | locus YGL240W, strain doc1, hits give low values 1 | locus YGL248W, strain PDE1, hits give low values 1.02 | locus YGL253W, strain hxk2, hits give low values 1.02 | locus YGR078C, strain PAC10, hits give low values 1.05 | locus YGR135W, strain pre9, hits give low values 1.05 | locus YGR252W, strain gcn5, hits give low values 1.07 | locus YHR013C, strain ard1, hits give low values 1.1 | locus YHR027C, strain rpn1, hits give low values 1.02 | locus YHR030C, strain SLT2, hits give low values 1.04 | locus YHR079C, strain IRE1 (second series), hits give low values 1.01 | locus YHR094C, strain hxt1, hits give low values 1.02 | locus YHR129C, strain ARP1, hits give low values 1.04 | locus YHR142W, strain chs7, hits give low values 1.03 | locus YHR200W, strain rpn10, hits give low values 1.04 | locus YIL066C, strain RNR3, hits give low values 1.05 | locus YIL073C, strain SPO22, hits give low values 1.15 | locus YIL125W, strain kgd1, hits give low values 1.02 | locus YJL092W, strain hpr5, hits give low values 1.01 | locus YJL095W, strain BCK1 (second series), hits give low values 1.01 | locus YJL095W, strain BCK1, hits give low values 0.973 | locus YJL115W, strain asf1, hits give low values 1.02 | locus YJL129C, strain trk1, hits give low values 1.02 | locus YJL134W, strain LCB3, hits give low values 1.02 | locus YJL154C, strain vps35, hits give low values 1 | locus YJL164C, strain tpk1, hits give low values 1.03 | locus YJL166W, strain qcr8, hits give low values 1.01 | locus YJL168C, strain set2, hits give low values 1.04 | locus YJL187C, strain SWE1 (second series), hits give low values 1.02 | locus YJL187C, strain SWE1, hits give low values 1.01 | locus YJR043C, strain POL32, hits give low values 1.02 | locus YKL160W, strain elf1, hits give low values 0.995 | locus YKL190W, strain CNB1, hits give low values 1.03 | locus YKR001C, strain vps1, hits give low values 1.03 | locus YKR026C, strain gcn3, hits give low values 0.988 | locus YKR091W, strain srl3, hits give low values 1.01 | locus YLL001W, strain dnm1, hits give low values 1.02 | locus YLL026W, hits give low values 1.01 | locus YLL041C, strain sdh2, hits give low values 1.01 | locus YLR027C, strain aat2, hits give low values 1.02 | locus YLR039C, strain RIC1, hits give low values 0.866 | locus YLR058C, strain SHM2, hits give low values 1.03 | locus YLR102C, strain apc9, hits give low values 1.02 | locus YLR221C, strain rsa3, hits give low values 1.02 | locus YLR258W, strain gsy2, hits give low values 1.01 | locus YLR262C, strain YPT6 (second series), hits give low values 0.871 | locus YLR262C, strain YPT6, hits give low values 0.827 | locus YLR268W, strain sec22, hits give low values 1.01 | locus YLR320W, strain mms22, hits give low values 1.02 | locus YLR330W, strain CHS5, hits give low values 1.03 | locus YLR342W, strain FKS1 (second series), hits give low values 0.97 | locus YLR342W, strain FKS1, hits give low values 1.02 | locus YLR357W, strain rsc2, hits give low values 1 | locus YLR370C, strain arc18, hits give low values 1.02 | locus YLR371W, strain rom2, hits give low values 1.01 | locus YLR384C, strain iki3, hits give low values 1.02 | locus YML016C, strain PPZ1, hits give low values 1.03 | locus YML032C, strain rad52, hits give low values 1.02 | locus YML120C, strain ndi1, hits give low values 1.02 | locus YML124C, strain tub3, hits give low values 1.05 | locus YMR058W, strain fet3, hits give low values 1.03 | locus YMR078C, strain ctf18, hits give low values 1.03 | locus YMR125W, strain sto1, hits give low values 1.03 | locus YMR129W, hits give low values 1.02 | locus YMR205C, strain PFK2, hits give low values 0.984 | locus YMR223W, strain ubp8, hits give low values 1.01 | locus YMR231W, strain pep5, hits give low values 1.01 | locus YMR307W, strain GAS1, hits give low values 0.909 | locus YNL067W, strain RPL9B, hits give low values 1.02 | locus YNL071W, strain lat1, hits give low values 1.01 | locus YNL128W, strain TEP1, hits give low values 0.874 | locus YNL153C, strain GIM3, hits give low values 1.02 | locus YNL209W, strain ssb2, hits give low values 1.03 | locus YNL233W, strain BNI4, hits give low values 1.03 | locus YNL248C, strain rpa49, hits give low values 1.01 | locus YNL250W, strain rad50, hits give low values 1.04 | locus YNL271C, strain bni1, hits give low values 1.02 | locus YNL298W, strain CLA4, hits give low values 1.02 | locus YNL307C, strain MCK1, hits give low values 1.05 | locus YNL322C, strain KRE1 (second series), hits give low values 0.998 | locus YNR049C, strain mso1, hits give low values 1.01 | locus YNR052C, strain pop2, hits give low values 1.03 | locus YOL006C, strain TOP1, hits give low values 1.17 | locus YOL012C, strain htz1 1.06 | locus YOL147C, strain pex11, hits give low values 1.03 | locus YOR001W, strain rrp6, hits give low values 1 | locus YOR061W, strain CKA2, hits give low values 1 | locus YOR069W, strain VPS5, hits give low values 1.01 | locus YOR070C, strain gyp1, hits give low values 1.03 | locus YOR080W, strain dia2, hits give low values 1.01 | locus YOR083W, strain WHI5, hits give low values 0.996 | locus YOR106W, strain vam3, hits give low values 1 | locus YOR136W, strain idh2, hits give low values 1.04 | locus YOR144C, strain elg1, hits give low values 1.03 | locus YOR184W, strain ser1, hits give low values 1 | locus YOR265W, strain rbl2, hits give low values 1.03 | locus YOR270C, strain vph1, hits give low values 1.11 | locus YOR290C, strain snf2, hits give low values 0.991 | locus YOR316C, strain cot1, hits give low values 1.03 | locus YPL051W, strain arl3, hits give low values 0.99 | locus YPL078C, strain atp4, hits give low values 1.02 | locus YPL106C, strain sse1, hits give low values 1.03 | locus YPL240C, strain hsp82, hits give low values 1.01 | locus YPR119W, strain clb2, hits give low values 1.03 | locus YPR141C, strain kar3, hits give low values 1.05 | locus YPR163C, strain tif3, hits give low values 1.05 | locus YPR167C, strain met16, hits give low values 1.04 | strain wtn01, hits give low values 1.05
active: locus YDL101C, strain DUN1, hits give low values 0.827 | locus YDR137W, strain rgp1, hits give low values 0.828 | locus YGL086W, strain mad1, hits give low values 1.22 [resistant] | locus YIR030C, strain dcg1, hits give low values 1.1 [resistant] | locus YKL009W, strain mrt4, hits give low values 1.16 [resistant] | locus YKL068W, hits give low values 1.19 [resistant] | locus YKL085W, strain MDH1 (second series), hits give low values 1.24 [resistant] | locus YKL085W, strain MDH1, hits give low values 1.24 [resistant] | locus YLR418C, strain cdc73, hits give low values 1.19 [resistant]

From PubChem BioAssay AID1159580 (chemical genetic matrix, 2015)
